The full list was thinned out, with the strongest signals kept by preference.

Common to all, as to test: glycan array binding signal (z-score within array); higher = stronger binding
Common to all, as to conditions: glycan notation: IUPAC condensed, linker removed

In test [1] the target is Fuc(a1-2)Gal(b1-3)GalNAc(b1-3)Gal. The essentials:
(§1)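 Glycan array data were curated from 3228 arrays in the Consortium for Functional Glycomics database and kept only where the protein sequence was available. Glycan names were converted to IUPAC-condensed notation, and columns mapping to the same glycan were averaged. The binding signal is a within-array Z-score, averaged across arrays of the same protein sequence at different concentrations or buffers and across linkers. Negative Z-scores can be read as non-binding.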

The target in test [2] is Fuc(a1-2)Gal(b1-4)GlcNAc(b1-3)Gal(b1-4)GlcNAc. Summed up:
as §1

In test [3] the target is Fuc(a1-2)Gal(b1-4)GlcNAc(b1-3)Gal(b1-4)GlcNAc(b1-3)Gal(b1-4)GlcNAc. The essentials:
as §1

The target in test [4] is Fuc(a1-2)Gal(b1-4)[Fuc(a1-3)]GlcNAc(b1-3)Gal(b1-4)[Fuc(a1-3)]GlcNAc(b1-3)Gal(b1-4)[Fuc(a1-3)]GlcNAc. Summed up:
as §1

Test [5] has as its target Fuc(a1-2)[Gal(a1-3)]Gal(b1-4)Glc. The essentials: as §1
Test [6] has as its target Fuc(a1-2)[Gal(a1-3)]Gal(b1-4)[Fuc(a1-3)]GlcNAc. The essentials: as §1
Test [7] concerns the target Fuc(a1-2)[GalNAc(a1-3)]Gal(b1-4)GlcNAc. The essentials:
as §1

Test [8] concerns the target Fuc(a1-2)[GalNAc(a1-3)]Gal(b1-4)[Fuc(a1-3)]GlcNAc. Summed up: as §1
Another test has as its target Gal(b1-2)Gal. Summed up: as §1
For test [9], the target named is Gal(b1-3)GalNAc(b1-4)Gal(b1-4)Glc. The essentials:
as §1

The next test has as its target Gal(b1-4)Glc6S. The essentials: as §1
A further test concerns the target Gal3S6S(b1-4)GlcNAc6S. The essentials:
as §1

Another test has as its target Gal6S(b1-4)GlcNAc. Summed up: as §1
The target in test [10] is GlcNAc(b1-3)Gal(b1-4)GlcNAc. The essentials:
as §1

Test [11] has as its target GlcNAc(b1-4)[GlcNAc(b1-6)]GalNAc. Summed up: as §1
Test [12] addresses Man(a1-2)Man(a1-2)Man(a1-3)Man. Summed up:
as §1

For test [13], the target named is Neu5Ac(a2-3)Gal(b1-3)GalNAc(b1-3)Gal(a1-4)Gal(b1-4)Glc. Summed up: as §1
Test [14] addresses Neu5Ac(a2-3)Gal(b1-3)GalNAc6S. The essentials: as §1
Test [15] deals with Neu5Ac(a2-3)GalNAc(b1-4)GlcNAc. The essentials: as §1
Test [16] addresses Neu5Ac(a2-6)Gal(b1-4)GlcNAc. The essentials: as §1
The target in test [17] is Neu5Ac(a2-6)Gal(b1-4)GlcNAc(b1-3)Gal(b1-4)[Fuc(a1-3)]GlcNAc(b1-3)Gal(b1-4)[Fuc(a1-3)]GlcNAc. Summed up:
as §1

Test [18] deals with Neu5Ac9Ac(a2-6)Gal(b1-4)GlcNAc. Summed up: as §1
Test [19] has as its target Fuc(a1-2)Gal(b1-4)[Fuc(a1-3)]GlcNAc. Summed up:
as §1

Test [20] concerns the target Gal(b1-3)[Fuc(a1-4)]GlcNAc(b1-3)Gal(b1-4)GlcNAc. The essentials: as §1
The target in test [21] is Gal(b1-3)[Fuc(a1-4)]GlcNAc(b1-3)Gal(b1-4)[Fuc(a1-3)]GlcNAc. The essentials: as §1
The next test addresses Gal3S(b1-4)Glc. Summed up:
as §1

The next test concerns the target Gal3S(b1-4)Glc6S. The essentials:
as §1

The target of the next test is Gal3S(b1-4)GlcNAc. Summed up: as §1
A further test concerns the target Gal3S(b1-4)GlcNAc6S. The essentials:
as §1

In the next test the target is Gal3S6S(b1-4)GlcNAc. Summed up:
as §1

The target in test [22] is GlcNAc(a1-3)Gal(b1-4)GlcNAc. Summed up: as §1
In test [23] the target is GlcNAc(b1-3)[GlcNAc(b1-6)]GalNAc. Summed up:
as §1

For test [24], the target named is Man(a1-2)Man(a1-3)[Man(a1-2)Man(a1-6)]Man(a1-6)[Man(a1-3)[Man(a1-6)]Man(a1-6)]Man(b1-4)GlcNAc(b1-4)GlcNAc. The essentials: as §1
The next test has as its target Neu5Ac(a2-3)GalNAc. Summed up:
as §1

Test [25] deals with Neu5Ac(a2-3)[GalNAc(b1-4)]Gal(b1-4)Glc. The essentials:
as §1

The target in the next test is Neu5Ac(a2-6)Gal(b1-4)Glc. Summed up: as §1
Test [26] addresses Neu5Gc(a2-3)Gal(b1-4)[Fuc(a1-3)]GlcNAc. The essentials:
as §1

A further test deals with Fuc(a1-2)Gal6S(b1-4)Glc. The essentials: as §1
For test [27], the target named is Fuc(a1-2)[Gal(a1-3)]Gal(b1-4)GlcNAc. The essentials: as §1
The next test addresses Fuc(a1-3)GlcNAc. The essentials:
as §1

The target in test [28] is Fuc(a1-3)[Gal(b1-4)]GlcNAc6S. The essentials:
as §1

In test [29] the target is Gal(a1-3)Gal(b1-4)[Fuc(a1-3)]GlcNAc. Summed up:
as §1

The target in another test is Gal(b1-3)Gal. Summed up:
as §1

Test [30] addresses Gal(b1-3)[GlcNAc(b1-6)]GalNAc. The essentials: as §1
Test [31] addresses Gal(b1-4)GlcNAc(b1-3)Gal(b1-4)Glc. The essentials: as §1
The target of test [32] is Gal(b1-4)GlcNAc(b1-3)Gal(b1-4)[Fuc(a1-3)]GlcNAc(b1-3)Gal(b1-4)[Fuc(a1-3)]GlcNAc. Summed up: as §1
The target of test [33] is Gal(b1-4)GlcNAc(b1-3)[GlcNAc(b1-6)]Gal(b1-4)GlcNAc. The essentials:
as §1

A further test has as its target GalNAc(b1-3)Gal. The essentials: as §1
For another test, the target named is GalNAc(b1-4)GlcNAc. Summed up: as §1
A further test concerns the target Kdn(a2-3)Gal(b1-3)GlcNAc. The essentials: as §1
Test [34] deals with Man(a1-3)[Man(a1-6)]Man(a1-6)[Man(a1-2)Man(a1-3)]Man(b1-4)GlcNAc(b1-4)GlcNAc. The essentials:
as §1

For test [35], the target named is Neu5Ac(a2-3)Gal(b1-3)GlcNAc6S. The essentials: as §1
The target of test [36] is Neu5Ac(a2-3)Gal(b1-3)[Fuc(a1-4)]GlcNAc. The essentials:
as §1

Test [37] addresses Neu5Ac(a2-3)Gal(b1-4)GlcNAc(b1-3)Gal(b1-3)GlcNAc. Summed up:
as §1

The target of test [38] is Neu5Ac(a2-3)Gal6S(b1-4)[Fuc(a1-3)]GlcNAc. Summed up:
as §1

The target of test [39] is Neu5Ac(a2-6)Gal(b1-4)GlcNAc(b1-2)Man(a1-6)[Gal(b1-4)GlcNAc(b1-2)Man(a1-3)]Man(b1-4)GlcNAc(b1-4)GlcNAc. Summed up:
as §1

Test [40] addresses Neu5Ac(a2-8)Neu5Ac(a2-8)Neu5Ac. The essentials: as §1

B1: CLEC-6 (Homo sapiens), Q8WXI8 (protein)
chain: MGLEKPQSKLEGGMHPQLIPSVIAVVFILLLSVCFIASCLVTHHNFSRCKRGTGVHKLEHHAKLKCIKEKSELKSAEGSTWNCCPIDWRAFQSNCYFPLTDNKTWAESERNCSGMGAHLMTISTEAEQNFIIQFLDRRLSYFLGLRDENAKGQWRWVDQTPFNPRRVFWHKNEPDNSQGENCVVLVYNQDKWAWNDVPCNFEASRICKIPGTTLN
Regarding B1, the “glycan array binding signal (z-score)” value in test [1] was 6.22; in test [2], -0.176; in test [3], -0.295; in test [4] it was 0.12; in test [5], -0.282; in [6], -0.276. The “glycan array binding signal (z-score)” value in test [7] is -0.239; in [8], -0.102; with Gal(b1-2)Gal, -0.038; in test [9] it was -0.328; in the test with Gal(b1-4)Glc6S, -0.263; with Gal3S6S(b1-4)GlcNAc6S, 6.21. Besides, the “glycan array binding signal (z-score)” value is -0.239 with Gal6S(b1-4)GlcNAc; -0.077 in [10]; -0.138 in [11]; 1.94 in test [12]; -0.144 in [13]; -0.077 in test [14]. In addition, the “glycan array binding signal (z-score)” value in [15] was -0.104; in [16], -0.221; in test [17], 1.59; in test [18] it was -0.166.

B2: MAL (Maackia amurensis) (protein)
chain: SDELSFTINNFMPNQGDLLFQGVATVSPTGVLQLTSEENGQPLEYSVGRVLYTAPVRIWDSTTGAVASFSTSFTFVVKAARGASDGLAFFLAPPDSQIPSGSVSKYLGLFNNSNSDSSNQIVAVEFDTYFGHSYDPWDPNYRHIGIDVNGIESIKTVQWDWINGGVAFATITYLAPNKTLIASLVYPSNQTSFIVAASVDLKEILPEWVRVGFSAATGAPKAVETHDVRSWSFTSTLEANSPADVDN
On to B2, for which the “glycan array binding signal (z-score)” value is -0.382 in test [1]; 0.544 in test [19]; -0.348 in [6]; -0.428 in test [20]; -0.272 in test [21]; 4.98 in the test with Gal3S(b1-4)Glc. For the same molecule, the “glycan array binding signal (z-score)” value with Gal3S(b1-4)Glc6S is 4.51; in the test with Gal3S(b1-4)GlcNAc it was 4.96; in the test with Gal3S(b1-4)GlcNAc6S, 5.35; in the test with Gal3S6S(b1-4)GlcNAc, 0.345; in the test with Gal6S(b1-4)GlcNAc it was -0.066; in test [22] it was -0.353. For the same molecule, the “glycan array binding signal (z-score)” value in [23] is -0.374; in test [11] it was -0.221; in [24], -0.305; with Neu5Ac(a2-3)GalNAc, -0.392; in test [15], -0.416; in [25], -0.394. Further, the “glycan array binding signal (z-score)” value with Neu5Ac(a2-6)Gal(b1-4)Glc is 0.057; in test [26], -0.371.

B3: Angptl4 (Homo sapiens), Q9BY76 (protein)
chain: MSGAPTAGAALMLCAATAVLLSAQGGPVQSKSPRFASWDEMNVLAHGLLQLGQGLREHAERTRSQLSALERRLSACGSACQGTEGSTDLPLAPESRVDPEVLHSLQTQLKAQNSRIQQLFHKVAQQQRHLEKQHLRIQHLQSQFGLLDHKHLDHEVAKPARRKRLPEMAQPVDPAHNVSRLHRLPRDCQELFQVGERQSGLFEIQPQGSPPFLVNCKMTSDGGWTVIQRRHDGSVDFNRPWEAYKAGFGDPHGEFWLGLEKVHSITGDRNSRLAVQLRDWDGNAELLQFSVHLGGEDTAYSLQLTAPVAGQLGATTVPPSGLSVPFSTWDQDHDLRRDKNCAKSLSGGWWFGTCSHSNLNGQYFRSIPQQRQKLKKGIFWKTWRGRYYPLQATTMLIQPMAAEAAS
Turning to B3, the “glycan array binding signal (z-score)” value in test [1] is 5.26; in test [3], 0.616; in the test with Fuc(a1-2)Gal6S(b1-4)Glc it was -0.253; in test [27], 0.087; in the test with Fuc(a1-3)GlcNAc it was -0.446; in [28] it was -0.527. Moreover, the “glycan array binding signal (z-score)” value in test [29] is -0.522; with Gal(b1-3)Gal it was 0.531; in test [21], -0.192; in [30] it was -0.215; in test [31], -0.407; in [32], 3.98. Moreover, the “glycan array binding signal (z-score)” value in test [33] was -0.27; with Gal3S(b1-4)Glc, -0.052; with GalNAc(b1-3)Gal, -0.523; in the test with GalNAc(b1-4)GlcNAc, -0.398; in the test with Kdn(a2-3)Gal(b1-3)GlcNAc, 0.691; in test [34] it was 5.32. Moreover, the “glycan array binding signal (z-score)” value is 7.07 in test [35]; -0.272 in test [36]; -0.262 in test [37]; -0.53 in [38]; -0.954 with Neu5Ac(a2-3)GalNAc; 4.1 in test [39]. Moreover, the “glycan array binding signal (z-score)” value is 0.162 in test [17] and -0.016 in test [40].

(Values after the supplement of paper PMC8728848.)
